# About 14,000 (4.5%) of roughly 310,000 compounds showed an effect of 50% or more. Effects have a minus sign here. The list comes from a sample in which strong results are over-represented; it also holds similar structures and randomly drawn compounds.
# Target: human ether-à-go-go-related gene (hERG) potassium channel (human, UniProt Q12809)
# Test: primary screen, population patch clamp on CHO cells stably expressing hERG; higher = less effect of the substance
# 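Note: peak tail current of the secondary pulse compared with the same well before compound.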
# human ether-à-go-go-related gene (hERG) potassium channel, sequence (Q12809 whole entry, looked up): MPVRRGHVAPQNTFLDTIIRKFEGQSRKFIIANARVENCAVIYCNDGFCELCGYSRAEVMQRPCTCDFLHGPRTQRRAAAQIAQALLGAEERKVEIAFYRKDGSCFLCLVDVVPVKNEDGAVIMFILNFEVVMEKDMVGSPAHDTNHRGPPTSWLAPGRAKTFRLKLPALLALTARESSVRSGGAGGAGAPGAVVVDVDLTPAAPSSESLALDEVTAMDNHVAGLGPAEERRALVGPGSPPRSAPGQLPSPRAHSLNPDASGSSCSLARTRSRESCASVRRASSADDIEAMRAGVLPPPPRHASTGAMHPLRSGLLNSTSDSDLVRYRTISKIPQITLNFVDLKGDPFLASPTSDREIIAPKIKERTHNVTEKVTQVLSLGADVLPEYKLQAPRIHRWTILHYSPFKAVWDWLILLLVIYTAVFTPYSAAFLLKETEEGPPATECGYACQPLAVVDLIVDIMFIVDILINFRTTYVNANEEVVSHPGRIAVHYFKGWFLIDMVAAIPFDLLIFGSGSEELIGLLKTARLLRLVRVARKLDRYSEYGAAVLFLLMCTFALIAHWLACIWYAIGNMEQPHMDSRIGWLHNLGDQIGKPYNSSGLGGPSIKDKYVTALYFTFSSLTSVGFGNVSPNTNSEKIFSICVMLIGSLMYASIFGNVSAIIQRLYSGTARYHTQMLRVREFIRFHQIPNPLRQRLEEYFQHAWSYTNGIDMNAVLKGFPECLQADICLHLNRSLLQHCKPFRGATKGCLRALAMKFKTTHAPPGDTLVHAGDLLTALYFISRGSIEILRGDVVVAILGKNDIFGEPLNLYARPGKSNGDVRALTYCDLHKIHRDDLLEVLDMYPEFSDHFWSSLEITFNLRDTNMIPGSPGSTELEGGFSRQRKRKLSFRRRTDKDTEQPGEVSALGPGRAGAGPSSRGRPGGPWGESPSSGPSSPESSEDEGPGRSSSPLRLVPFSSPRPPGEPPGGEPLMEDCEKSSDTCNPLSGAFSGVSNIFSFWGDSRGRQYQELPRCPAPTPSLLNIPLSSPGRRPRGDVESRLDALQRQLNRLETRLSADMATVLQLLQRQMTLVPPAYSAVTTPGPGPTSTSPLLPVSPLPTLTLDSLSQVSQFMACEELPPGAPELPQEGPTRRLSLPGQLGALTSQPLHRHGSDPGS
row,SMILES,"hERG current change (%, negative = inhibition) at 10uM [%]"
1,Cn1ncc(C(=O)Nc2ccc(Cl)cc2)c1C(F)(F)F,-12
2,Cn1c2ccccc2c2cnn(CC(=O)N3CCCCC3)c(=O)c21,-10.4
3,CCOc1cccc2sc(N(CCCN(C)C)C(=O)c3ccc(S(=O)(=O)N(C)Cc4ccccc4)cc3)nc12.Cl,-40.4
4,CC[n+]1ccc(/C=C/c2c[nH]c3ccccc23)cc1.[Cl-],-6.54
5,CCOCCCNC(=O)c1cc(Sc2ccc(F)cc2)nc2ccccc12,-12.4
6,CCSc1nc2ccccc2n1Cc1cccc([N+](=O)[O-])c1,-69.7
7,COc1ccc(C2c3ccc(O)cc3Oc3ncn(Cc4ccccc4)c(=N)c32)cc1OC (stereo not drawn),-51.7
8,O=C(Oc1ccccc1)Oc1ccc2c(c1)oc(=O)c1ccccc12,16.9
9,CCOc1ccc(C(=O)OC2CC3CCC(C2)N3C)cc1.Cl (stereo not drawn),-30
10,COc1ccc(CN2CCN(C(C)C)C(CCO)C2)cc1Cn1cncn1 (stereo not drawn),34.1
11,COc1ccc(Cl)cc1NC(=O)CCN1CCN(c2ccccc2C)CC1,6.79
12,C/C(=N\N1CCN(c2ccc(Cl)cc2)CC1)c1cccc([N+](=O)[O-])c1,-12.4
13,CCc1ccccc1NC(=O)COc1ccc2oc(-c3ccc(OC)cc3)cc(=O)c2c1,5.29
14,CCN1C(=O)C(=O)N(CC(=O)N(C)CC(=O)Nc2ccccc2Cl)C1=O,4.13
15,CCCc1cc(=O)oc2cc(C)cc(OCC(=O)NCC(O)c3ccccc3)c12 (stereo not drawn),13.5
16,CCCCN(CCCC)CCCNC(=O)C1CC(c2cc(C(F)(F)F)cc(C(F)(F)F)c2)=NO1 (stereo not drawn),3.86
17,CCOc1ccccc1CN1C(=O)NC2(CCCCCC2)C1=O,9.32
18,Nc1cc(N)nc(SCC(=O)Nc2ccccc2N2CCOCC2)n1,2.73
19,Cc1c(Cl)cccc1NC(=S)NC1CCCC1,-5.1
20,O=C(NCCC1CCCCN1S(=O)(=O)c1ccccc1)C(=O)Nc1ccc(F)cc1F (stereo not drawn),2.67
21,Cc1ccc2nc(N/N=C/c3ccco3)cc(C)c2c1,-64.3
22,COc1ccc2cc3cc(C(=O)NCCN4CCN(Cc5ccccc5)CC4)oc3nc2c1,-71.8
23,CCS(=O)(=O)Nc1cccc(C2=NN(S(=O)(=O)c3ccc(C)cc3)C(c3ccco3)C2)c1 (stereo not drawn),12.9

row,SMILES,"hERG current change (%, negative = inhibition) at 10uM [%]"
1,Cc1cc(N2CCN(C)CC2)ccc1NC(=O)c1ccc(-c2ccc(Cl)cc2)o1,-80
2,O=C(NCc1cccc(Cl)c1)c1cnccn1,-9.28
3,CC(C)c1cc(N2CCN(C(=O)c3ccco3)CC2)n2c(nc3ccccc32)c1C#N,-34.1
4,COc1cccc(Nc2cc(N3CCOCC3)c3nonc3c2[N+](=O)[O-])c1,-8.87
5,O=C(NCc1ccc(Cl)cc1)C1CCCN(c2cnccn2)C1 (stereo not drawn),-66.5
6,CCOc1ccc(/C=C(\C#N)C(=O)NCC2CCCO2)cc1OCC (stereo not drawn),-5.95
7,CCOC(=O)N1CCN(C(=O)C2CCC(CNS(=O)(=O)c3ccccc3)CC2)CC1 (stereo not drawn),3.18
8,CCOc1ccc(N(CC(=O)N2CCN(Cc3ccccc3)CC2)S(C)(=O)=O)cc1,-12.2
9,CCN(c1ccccc1)S(=O)(=O)c1ccc(Oc2ccc(C(C)=O)cc2OC)nc1,-26.2
10,COc1ccc(NC(=O)c2ccc(-n3c(C)ccc3C)cc2)c(OC)c1,-24.3
11,c1ccc(CSc2nnc(-c3ccco3)n2Cc2ccccc2)cc1,-46
12,CCCCN(C(=O)c1ccc([N+](=O)[O-])s1)c1c(N)n(CC(C)C)c(=O)[nH]c1=O,5.29
13,O=C(CSc1ccccc1C(=O)O)NC1CCCCCCC1,17.6
14,Cc1ccc(S(=O)(=O)N(C)CC(=O)NCCCn2ccnc2)cc1,9.92
15,Cc1cc(C)nc(/N=C2\NC(=O)CC(C(=O)O)N2c2ccc(Cl)cc2)n1 (stereo not drawn),14.9
16,O=C(NCCCN1CCCC1=O)c1ccc(OC(F)(F)F)cc1,-0.372
17,CC(C)CCC(CCNCc1ccccn1)c1ccc(Cl)cc1 (stereo not drawn),-80.4
18,COc1cccc(CCC(=O)N(C)C2CCCN(Cc3ccccc3F)C2)c1 (stereo not drawn),-0.453
19,Cc1cc(-c2ccc(Cl)cc2)n2nc(C)cc2n1,4.45
20,COC(=O)CCCCCCCCCC[N+]1(C)CCCCC1.[I-],-0.248
21,COCCn1c(SCC(=O)NC2CCCCC2)nc2c(c1=O)SCC2,-11.2
22,O=C(CCCN1C(=O)/C(=C/c2cccs2)SC1=S)NNC(=O)c1ccccc1O,4.76
23,COc1ccc(Cl)cc1NC(=O)CN(C)C(=O)c1ccc(N2CCCCCC2)c([N+](=O)[O-])c1,5.32

row,SMILES,"hERG current change (%, negative = inhibition) at 10uM [%]"
1,CC(C)c1ccc(NC(=O)N2CCCC2C(=O)Nc2ccc(-n3cnnn3)cc2)cc1 (stereo not drawn),-61.8
2,CC(=O)N1CCN(CC(=O)Nc2cc([N+](=O)[O-])ccc2Cl)CC1,15.5
3,Cc1nc2ccccn2c1P(=Nc1ccccc1)(N(C)C)N(C)C,-52.5
4,O=C(c1cccn2c(=O)c3cc4ccccc4cc3nc12)N1CCN(c2ccccc2)CC1,-7.73
5,CC(CN1CCCCC1)OC(=O)c1ccc(Cl)cc1.Cl (stereo not drawn),-36.4
6,CCCOc1ccccc1C(=O)N(Cc1cccc(Br)c1)C1CCS(=O)(=O)C1 (stereo not drawn),-35.4
7,CN(Cc1cccc(Cl)c1)C(=O)C1CCN(C(=O)Nc2ccccc2)CC1,-55.9
8,CC(=O)Nc1ccc(SC[C@H](Cc2ccccc2)N2CC[C@@H](C(C)(C)C)CCC2=O)cc1,5.23
9,COC(=O)c1cccc(S(=O)(=O)N2CCC(NC(=O)NC34CC5CC(CC(C5)C3)C4)CC2)c1,4.44
10,COc1cc(C(=O)NC2CCN(Cc3nnnn3Cc3cccs3)CC2)cc(OC)c1OC,-5.59
11,COc1ccc(CNC(=O)CC2C(=O)NCCN2C2Cc3ccccc3C2)cc1 (stereo not drawn),-28.5
12,COc1ccc(C(CCN)c2ccc3c(c2)OCO3)cc1 (stereo not drawn),1.93
13,O=C(CCn1cncn1)N1CCCC(N2CCN(c3cccc(C(F)(F)F)c3)CC2)C1 (stereo not drawn),-35.8
14,O=C(O)/C=C/C(=O)Nc1cccc(C(F)(F)F)c1,7.79
15,CC(C)(C)OC(=O)N1C[C@H](O)C[C@H]1C(=O)OCC(=O)c1ccc([N+](=O)[O-])cc1,-63.4
16,Cc1ccc(NC(=S)N/N=C2\CCCCC2C)cc1 (stereo not drawn),-10.4
17,CC(OC(=O)c1nc(-c2ccccc2)n(-c2ccccc2)n1)C(=O)Nc1cc(Cl)cc(Cl)c1 (stereo not drawn),-6.35
18,CCC(C)NCCOCCOc1ccc(C)cc1Br.O=C(O)C(=O)O (stereo not drawn),-41
19,CN(C)C(CNC(=O)c1ccc(Cl)c(S(=O)(=O)N2CCCCCC2)c1)c1ccccc1 (stereo not drawn),-67.5
20,COc1ccc(CNCC(O)(c2ccccc2)c2ccccc2)cc1OC,-60
21,COCCNC(=O)CSc1ncnc2sc(-c3ccccc3)cc12,2.83
22,CC1(C)Cc2c(cnn2-c2ccc(F)cc2)C(NC(=O)c2ccoc2)C1 (stereo not drawn),-89.1
23,COc1ccc2[nH]c(=O)c(CN(C(=O)C(C)C)c3ccccc3OC)cc2c1,-2.54

row,SMILES,"hERG current change (%, negative = inhibition) at 10uM [%]"
1,COC(=O)c1ccccc1NC(=O)C1CCN(S(C)(=O)=O)CC1,1.04
2,CCOC(=O)Cc1csc(SCC(=O)c2c(N)n(CC(C)C)c(=O)n(C)c2=O)n1,-2.23
3,CC(C(=O)Nc1nccs1)c1ccc([N+](=O)[O-])cc1 (stereo not drawn),-72
4,COc1ccc(CCNC(=O)CSc2nnc(-c3ccccc3)c3ccccc23)cc1OC,-20
5,c1ccc(CCc2nn3c(C4COc5ccccc5O4)nnc3s2)cc1 (stereo not drawn),-1.79
6,Cc1cc(C)c(C)c(OCCCCN2CCCCC2)c1,-52.5
7,COc1ccc(C(C(=O)NC2CCCCC2)N(C(=O)c2snc(C(N)=O)c2N)c2ccccc2OC)cc1 (stereo not drawn),11.4
8,CC1CN(CCOc2ccccc2-c2ccccc2)CC(C)O1.O=C(O)C(=O)O (stereo not drawn),-9.99
9,COc1cccc(-c2cccc(NC(=O)C3CCN(Cc4ccc(CO)o4)CC3)c2)c1,-32.5
10,CCOc1cc(CNc2ccc3c(c2)OCCO3)cc(Br)c1OCC(N)=O,-17.6
11,CCCCN1C(N)=NC[C@@H]1c1ccccc1,-2.61
12,COc1ccc(/C(N)=N/OC(=O)Cc2ccc(C)cc2)cc1,9.68
13,Cc1ccc(NC(=O)C(C)SCc2nc3sc(C)c(C)c3c(=O)[nH]2)nc1 (stereo not drawn),-10.7
14,CCCCn1c(N)c(N(CCOC)C(=O)c2nn(CC)c(=O)c3ccccc23)c(=O)[nH]c1=O,6.82
15,Clc1ccccc1CSc1nnc(-c2cccnc2)n1Cc1ccco1,-43.1
16,c1ccc2c(CSc3nnc(-c4ccncc4)o3)cccc2c1,-12.8
17,CCC(=O)OCc1cc2cccc(C)c2[nH]c1=O,-1.03
18,CC(CN1CCCC1)OC(=O)C(c1ccccc1)c1ccccc1.Cl (stereo not drawn),-42.2
19,COC(=O)C1=C(C)N(CC2CC2)C(=NCc2cccc(Cl)c2)N[C@H]1c1ccccc1,-72.3
20,Cc1ccnc2c(N3C(=O)C4C5c6ccccc6C(c6ccccc65)C4C3=O)cccc12 (stereo not drawn),-2.78
21,O=C(CN1CCN(CC(=O)Nc2ccccc2F)CC1)Nc1ccc2c(c1)OCCO2,-71.2

# From publication PMC4336329 (PLoS ONE, 2015)
